These results are taken from PubChem BioAssay (Tox21).

SMILES strings stand for the structures. A number with no mark means an inactive call. Records with an inconclusive call do not appear. Activity calls are given as the source filed them. Unless noted, the call rests on the fitted dose curve; in most records, active means well fitted curve in the direction sought with a large enough effect in the repeat runs; inconclusive means weak or mixed curves; inactive means no such curve, though single readings can be large; an effect the other way counts as inactive or inconclusive.

The target of assay [1] is Nuclear receptor subfamily 1 group I member 3 (Homo sapiens) (UniProt Q14994). Description: qHTS assay to identify small molecule antagonists of the constitutive androstane receptor (CAR) signaling pathway (AID 1224838).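 Further: HepG2 cells stably expressing hCAR with CYP2B6 luciferase reporter stimulated by CITCO; nearly all actives have a fitted effect of over 40% in size.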 Further: potency means the concentration at half of the fitted maximal effect. Put shortly: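 HepG2-CYP2B6-hCAR cells; 4 h pre-incubation; cpd (15 conc) + CITCO 50 nM final; 24 h, 37 C/5% CO2; ONE-Glo, luminescence.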
Assay [2] can be described thus: qHTS assay to identify small molecule antagonists of the estrogen related receptor signaling pathway with the pleiotropic PPARgamma coactivator (PGC) from Tox21 10K library (AID 1224841; call rule not given here; further: actives are mostly falling curves and most rising ones were filed inactive; nearly all actives have a fitted effect of over 50% in size; further: potency means the concentration at half of the fitted maximal effect). Summed up:
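PGC/ERR cell line, 2,000 cells/well; 6 h pre-incubation 37 C/5% CO2; compounds (DMSO) pinned in; 18 h, 37 C; One-Glo, 30 min RT; luminescence.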

The nature of assay [3]: qHTS assay to identify small molecule agonists of the estrogen related receptor signaling pathway with the pleiotropic PPARgamma coactivator (PGC) from Tox21 10K library (AID 1224842). Further: on the % scale 0 is the no-effect control and ±100 the full control effect; nearly all actives have a fitted effect of over 15% in size. Put shortly:
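Luminescence from One-Glo (30 min, room temperature) measured after PGC/ERR cells had 18 h at 37 C with pinned compound (23 nL in DMSO). Cells had been seeded at 2,000 per well and pre-incubated 6 h.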

Assay [4] concerns the target Thyrotropin receptor (Homo sapiens) (UniProt P16473). In words: qHTS assay to identify small molecule agonists of the thyroid stimulating hormone receptor (TSHR) signaling pathway (AID 1224843; calls by dose curve; further: on the % scale 0 is the no-effect control and ±100 the full control effect; nearly all actives have a fitted effect of over 45% in size). Summed up:
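Screening of the Tox21 10K collection used HEK293 cells engineered with TSHR at 800 cells per well. After a 30-min room-temperature compound exposure, HTRF cAMP reagents were added and fluorescence recorded 1 h later.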

A short description of assay [5]: qHTS assay to identify small molecule antagonists of the estrogen related receptor (ERR) signaling pathway from Tox21 library (AID 1224848). Further: nearly all actives have a fitted effect of over 50% in size. Further: potency means the concentration at half of the fitted maximal effect. Summed up:
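Antagonist-mode screen of the Tox21 10K library in an NTP-provided ERR reporter cell line; 18 h compound exposure at 37 C, luminescence measured with ONE-Glo.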

Assay [6] in a line: qHTS assay to identify small molecule agonists of the estrogen related receptor (ERR) signaling pathway from Tox21 library (AID 1224849; calls by dose curve; further: on the % scale 0 is the no-effect control and ±100 the full control effect; nearly all actives have a fitted effect of over 15% in size). The note with it: ERR reporter cell line, ONE-Glo luciferase, 18 h; at 92.4 µM (top of the series) unless noted. Summed up:
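ERR cells, 6 h pre-incubation 37 C/5% CO2; cpd in DMSO pinned; 18 h 37 C; ONE-Glo added, 30 min RT; luminescence read. Agonist mode, qHTS.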

Assay [7] in a line: qHTS RealTime-Glo MT Cell Viability Assay in HepG2 cells - 24 hour (AID 1224867). Further: nearly all actives have a fitted effect of over 50% in size. Further: potency means the concentration at half of the fitted maximal effect. Summed up:
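HepG2 suspension premixed with RealTime-Glo reagents is plated at 600 cells per well and left 5 h at 37 C/5% CO2. Compounds in DMSO then go in, and bioluminescence reflecting viable cell number is recorded over 40 h.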

A short description of assay [8]: A CellTox Green Cytotoxicity Assay to monitor cytotoxicity in HEK293 cells - 0 hour (AID 1224869). Further: on the % scale 0 is the no-effect control and ±100 the full control effect; nearly all actives have a fitted effect of over 50% in size. Put shortly:
(§1)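 Nonlytic real-time cytotoxicity: HEK293 + CellTox Green reagent plated, 5 h preincubation, pintool compound addition (23 nL in DMSO), 37 C for 40 h, fluorescence measured at successive time points.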

A short description of assay [9]: qHTS RealTime-Glo MT Cell Viability Assay in HepG2 cells - 40 hour (AID 1224870). Further: nearly all actives have a fitted effect of over 50% in size. Further: potency means the concentration at half of the fitted maximal effect. Put shortly:
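Real-time viability: cells seeded at 600 per well together with NanoLuc and cell-permeant prosubstrate, compounds added after 5 h incubation. Luminescence tracked at 0, 8, 16, 24, 32 and 40 h of exposure.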

The nature of assay [10]: A CellTox Green Cytotoxicity Assay to monitor cytotoxicity in HEK293 cells - 40 hour (AID 1224871). Further: nearly all actives have a fitted effect of over 45% in size. Further: potency means the concentration at half of the fitted maximal effect. Put shortly:
as §1

The nature of assay [11]: qHTS assay to identify small molecule antagonists of the constitutive androstane receptor (CAR) signaling pathway - cell viability counter screen (AID 1224837). Further: nearly all actives have a fitted effect of over 45% in size. Further: potency means the concentration at half of the fitted maximal effect. Summed up:
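HepG2-CYP2B6-hCAR cells, 2500/well, 4 hr pre-incubation; compound titration, 15 conc.; CITCO 50 nM final; 23 hr, 37 C/5% CO2; CellTiter-Fluor, fluorescence intensity.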

In assay [12] the target is Nuclear receptor subfamily 1 group I member 3 (Homo sapiens) (UniProt Q14994). Description: qHTS assay to identify small molecule agonists of the constitutive androstane receptor (CAR) signaling pathway (AID 1224839).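 Further: HepG2 cells stably carrying human CAR and a CYP2B6 luciferase reporter; on the % scale 0 is the no-effect control and ±100 the full control effect; nearly all actives have a fitted effect of over 15% in size.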 Summed up: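 Cells were plated and incubated 4 hrs, then dosed with compounds at 15 concentrations. PK11195 was added to 0.75 uM final. After 24 hrs at 37 C, luciferase luminescence was measured.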

Assay [13] is described as follows: qHTS assay to identify small molecule antagonists of the estrogen related receptor signaling pathway with the pleiotropic PPARgamma coactivator (PGC) from Tox21 10K library - cell viability counter screen (AID 1224840; active means well fitted cell-killing curve with a large enough effect in the repeat runs, not every such curve was filed as active; further: nearly all actives have a fitted effect of over 40% in size; further: potency means the concentration at half of the fitted maximal effect). Summed up:
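PGC/ERR cells, 2,000/well; 6 h pre-incubation 37 C/5% CO2; cpd in DMSO via pin tool; 17.5 h 37 C; CellTiter-Fluor, 30 min; fluorescence.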

Assay [14] can be described thus: qHTS assay to identify small molecule agonists of H2AX (AID 1224845; active means well fitted activation curve with a large enough effect in the signal ratio in the repeat runs, not every such curve was filed as active; the % refers to the signal ratio; further: potency means the concentration at half of the fitted maximal effect). Summed up:
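Phospho-H2AX Ser139 measured by HTRF (ex 320 nm; em 665 and 620 nm) after 24 hr antibody incubation. Compounds, 15 concentrations, 0.76% DMSO, were applied to CHO-K1 cells for 3hr at 37C before lysis.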

The nature of assay [15]: qHTS assay to identify small molecule agonists of the hypoxia (HIF-1) signaling pathway (AID 1224846; active means well fitted activation curve with a large enough effect in the signal ratio in the repeat runs, not every such curve was filed as active; the % refers to the signal ratio; further: on the % scale 0 is the no-effect control and ±100 the full control effect). Summed up: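 Cell line: CellSensor HRE-bla ME-180; 2,000 cells/well; 0.5% dialyzed FBS; 5 h preincubation; DMSO compound pin transfer; 17 h, 37C, 5% CO2; CCF4-AM added; bla FRET signal scored for activation.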
Assay [16] can be described thus: qHTS assay to identify small molecule agonists of H2AX - cell viability counter screen (AID 1224847; calls by dose curve; further: nearly all actives have a fitted effect of over 30% in size; further: potency means the concentration at half of the fitted maximal effect). Summed up:
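Cytotoxicity counter screen in wild-type CHO-K1 cells: a 3 hr compound treatment at 37C across 15 concentrations, followed by CellTiter-Glo luminescence to gauge viable cells.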

Assay [17] is described as follows: qHTS RealTime-Glo MT Cell Viability Assay in HEK293 cells - 16 hour (AID 1224872). Further: nearly all actives have a fitted effect of over 50% in size. Further: potency means the concentration at half of the fitted maximal effect. Put shortly: (§2)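 Reads taken at 0, 8, 16, 24, 32 and 40 h from the same wells. HEK293 cells (600/well) carried RealTime-Glo reagents from seeding, with compound added after a 5 h settle at 37 C.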
Assay [18] can be described thus: qHTS RealTime-Glo MT Cell Viability Assay in HEK293 cells - 32 hour (AID 1224868). Put shortly: as §2
Assay [19] is described as follows: qHTS assay to identify small molecule agonists of the hypoxia (HIF-1) signaling pathway - cell viability counter screen (AID 1224844; calls by dose curve). Put shortly:
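ME-180 HRE-bla cells, 2,000/well, 0.5% dialyzed FBS; 5 hr settle, 17 hr compound at 37C/5% CO2; CCF4-AM reporter read first, then CellTiter-Glo luminescence after 30 min RT.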

Thyrotropin receptor (Homo sapiens), sequence (P16473 whole entry, looked up): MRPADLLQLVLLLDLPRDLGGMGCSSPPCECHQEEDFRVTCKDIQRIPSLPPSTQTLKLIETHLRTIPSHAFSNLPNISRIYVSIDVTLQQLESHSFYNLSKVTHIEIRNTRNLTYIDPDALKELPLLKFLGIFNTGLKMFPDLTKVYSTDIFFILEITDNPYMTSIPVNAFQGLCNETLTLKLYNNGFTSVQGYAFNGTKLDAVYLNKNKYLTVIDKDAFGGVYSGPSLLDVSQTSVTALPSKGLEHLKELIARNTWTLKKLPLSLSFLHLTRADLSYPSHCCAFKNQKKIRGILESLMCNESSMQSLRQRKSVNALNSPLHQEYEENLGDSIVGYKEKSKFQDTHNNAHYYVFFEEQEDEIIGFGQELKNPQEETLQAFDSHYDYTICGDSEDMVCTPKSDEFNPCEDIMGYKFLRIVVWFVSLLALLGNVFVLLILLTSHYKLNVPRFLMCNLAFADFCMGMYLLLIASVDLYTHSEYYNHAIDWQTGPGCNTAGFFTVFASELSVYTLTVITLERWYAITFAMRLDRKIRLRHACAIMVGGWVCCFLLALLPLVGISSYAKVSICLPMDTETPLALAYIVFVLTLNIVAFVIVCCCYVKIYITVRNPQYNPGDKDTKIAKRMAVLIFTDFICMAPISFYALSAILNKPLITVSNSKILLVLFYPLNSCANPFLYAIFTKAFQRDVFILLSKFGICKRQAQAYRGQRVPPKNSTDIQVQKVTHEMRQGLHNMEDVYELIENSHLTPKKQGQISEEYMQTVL
Nuclear receptor subfamily 1 group I member 3 (Homo sapiens), sequence (Q14994 whole entry, looked up): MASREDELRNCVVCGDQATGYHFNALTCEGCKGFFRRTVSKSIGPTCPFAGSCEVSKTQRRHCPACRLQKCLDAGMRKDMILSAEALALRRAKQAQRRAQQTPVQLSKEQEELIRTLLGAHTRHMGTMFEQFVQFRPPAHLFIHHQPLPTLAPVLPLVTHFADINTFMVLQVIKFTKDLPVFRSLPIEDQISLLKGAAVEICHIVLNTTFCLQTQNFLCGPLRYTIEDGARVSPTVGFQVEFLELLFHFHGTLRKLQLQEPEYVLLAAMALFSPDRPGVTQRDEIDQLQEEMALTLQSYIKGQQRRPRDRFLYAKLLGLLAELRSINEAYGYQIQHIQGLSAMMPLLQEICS

On to `Nc1cc(Cl)c([N+](=O)[O-])cc1O`, for which the Potency result in assay [1], in [2], in [3], in assay [4], in assay [5] and in assay [7] was “inactive” in each case. Besides, the Potency entry in [8], in assay [9] and in assay [10] was “inactive” in each case. Besides, the activity change, positive = activation in assay [6] was -13.4%.

Regarding `CCN(CC)CCCN(c1ccccc1)C1Cc2ccccc2C1`, the Potency entry in assay [11], in [12], in [13], in [4], in assay [14] and in [16] was “inactive” throughout. The Potency result in assay [7], in [8], in assay [9] and in [17] was “inactive” in each case. Further, the compound was classed as inactive in [15].

For `O=C(Nc1ccc(Cl)c(Cl)c1)c1cc(Cl)cc(Cl)c1O`, the Potency in [11] is 7.7 µM (active); in assay [13] it was 4.33 µM (active); in [16] it was 10.1 µM (active); in assay [5] it was 1.09 µM (active); in assay [18], 4.9 µM (active); in assay [9], 12.3 µM (active). Further, the Potency in assay [10] is 49 µM (active). Besides, the Potency entry in assay [3], in assay [14] and in assay [8] was “inactive” throughout. Further, the activity change, positive = activation in [6] was -15.1%.

For `CNC(=O)c1cc(Oc2ccc(NC(=O)Nc3ccc(Cl)c(C(F)(F)F)c3)cc2)ccn1`, the Potency entry in assay [3], in assay [4], in [19], in assay [8] and in assay [10] was “inactive” each time. Further, the Potency was 8.41 µM (active) in assay [5], 3.01 µM (active) in assay [18] and 3.01 µM (active) in [17]. Besides, the activity change, positive = activation in assay [6] was -59.1% [at 42.5 µM].

Turning to `CCCCOc1ccc(C(=O)CCN2CCCCC2)cc1`, the Potency result in [1], in assay [12], in [13], in assay [4], in assay [19] and in [16] was “inactive” throughout. In [8], the Potency result was “inactive”. In addition, the Potency in assay [7] is 21.3 µM (active); in [18] it was 16.9 µM (active); in [10], 19 µM (active).

As for `O=C(Nc1ccc(Cl)cc1)Nc1ccc(Cl)c(C(F)(F)F)c1`, the Potency in assay [1] is 16.8 µM (active); in assay [2], 5.31 µM (active); in assay [16] it was 22 µM (active); in assay [5], 3.76 µM (active); in [18], 4.77 µM (active); in [17], 8.49 µM (active). Also, the Potency entry in assay [12], in assay [3], in assay [4] and in assay [8] was “inactive” throughout. Further, in assay [6], the activity change, positive = activation is -40.9% [at 42.5 µM].

As to `CCN(CC)CCOc1ccc(C(O)(Cc2ccc(Cl)cc2)c2ccc(C)cc2)cc1` (stereo unspecified), the Potency result in [3] and in assay [4] was “inactive” each time. The Potency in assay [14] is 49.2 µM (active); in [5], 29.8 µM (active); in assay [7], 23.9 µM (active); in assay [9] it was 15.1 µM (active); in assay [17] it was 21.3 µM (active). Moreover, in [15], the call was inactive. Moreover, in [6], the activity change, positive = activation is -61% [at 42.5 µM].
